Compound activity from PubChem BioAssay.
Only some compounds are listed: those with a hit (about 19% of all), similar ones and a draw of the others.
TDP1 inh = inhibitors of human tyrosyl-DNA phosphodiesterase TDP1 | Q9NUW8 | recombinant TDP1, AlphaScreen DNA substrate cleavage | Potency, µM (doses to about 130 µM), for inactives: top-dose activity change, negative = inhibition, most hits filed as inhibitors | 0.28% of 350,000 active; note: nearly all actives have a fitted effect of over 40% in size
Target sequence (Q9NUW8 whole entry, looked up): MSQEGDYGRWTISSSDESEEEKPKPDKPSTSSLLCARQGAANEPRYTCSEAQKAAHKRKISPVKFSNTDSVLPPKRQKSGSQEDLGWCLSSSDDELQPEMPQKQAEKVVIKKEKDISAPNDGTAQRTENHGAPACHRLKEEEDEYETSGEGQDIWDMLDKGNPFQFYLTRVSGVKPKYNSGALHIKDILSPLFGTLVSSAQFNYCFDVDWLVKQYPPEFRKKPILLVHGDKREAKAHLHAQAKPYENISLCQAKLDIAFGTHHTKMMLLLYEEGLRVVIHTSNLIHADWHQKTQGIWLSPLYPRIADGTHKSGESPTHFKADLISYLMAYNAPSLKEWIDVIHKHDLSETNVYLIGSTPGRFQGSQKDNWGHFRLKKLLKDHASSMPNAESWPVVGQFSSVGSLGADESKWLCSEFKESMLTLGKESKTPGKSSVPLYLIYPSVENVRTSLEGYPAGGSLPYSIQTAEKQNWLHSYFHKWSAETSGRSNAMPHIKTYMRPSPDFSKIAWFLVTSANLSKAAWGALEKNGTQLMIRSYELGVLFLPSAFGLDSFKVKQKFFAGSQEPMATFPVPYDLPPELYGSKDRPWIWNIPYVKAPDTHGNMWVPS
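Recombinant E. coli-expressed Tdp1 (1 nM) preincubated with compound 15 min at RT, then 5'-biotin/3'-phosphotyrosine-FITC DNA substrate (15 nM) added for 5 min. AlphaScreen beads (10 ug/ml) added, 10 min RT; tyrosine-FITC cleavage read as signal loss.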
Gal4-VP16 FLuc = Gal4-VP16 reporter inhibition counter-screen. Potency, µM (doses to about 53.6 µM), for the others: at the top dose activity, negative = inhibition, usual class: inhibitors. Drosophila S2 Gal4-VP16 UAS-luciferase, luminescence, 20 h. 3.5% of 310,000 active;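 note: Gal4-VP16 expression switched on by copper sulfate through the metallothionein promoter; nearly all actives have a fitted effect of over 50% in size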
TDP1 cell noCPT = qHTS for Inhibitors of human tyrosyl-DNA phosphodiesterase 1 (TDP1): qHTS in cells in absence of CPT; DT40 Tdp1-/- hTDP1 cells, no CPT, ATP luminescence, 48 h; Potency, µM (highest dose often 46.2 µM), without a hit: at the highest dose activity change, negative = growth inhibition, hits mostly inhibitors; 15% of 420,000 active; AID 686978, 2013; note: nearly all actives have a fitted effect of over 55% in size
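Compound effects on proliferation are scored in DT40 Tdp1-/-;hTDP1 cells in the absence of CPT. ATP levels (CellTiter-Glo luminescence) are recorded after a ≥48 hr, 37 °C incubation.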
RORg inh = inhibitors of mouse ROR gamma transcriptional activity | P51450 | AID 2551 | 5.4% of 310,000 active | Potency, µM (series often up to 53.6 µM), for inactives: at the highest dose activity change, negative = inhibition, actives largely listed as inhibitors | Drosophila S2 Gal4-RORgamma UAS-luciferase reporter, 20 h; note: nearly all actives have a fitted effect of over 60% in size
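Compounds are pin-transferred onto Drosophila Schneider cells expressing a copper-inducible Gal4–ROR gamma transactivation domain fusion. After 1 hr, copper sulfate is added to 700 uM final; luciferase is read 20 hr later.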
TDP1 cell CPT = DT40-hTDP1 cell growth loss with CPT. chicken DT40 Tdp1-/-;hTDP1 cells + 20 nM CPT, ATP luminescence, 48 h. Potency, µM (highest dose often 46.2 µM), for inactives: at the highest dose activity change, negative = growth inhibition, usual class: inhibitors. 12% of 420,000 active. AID 686979; note: nearly all actives have a fitted effect of over 55% in size
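Chicken DT40 Tdp1-/- cells complemented with human TDP1, 400 cells/well, exposed to compounds plus 20 nM camptothecin for at least 48 h at 37 C; viability read as ATP content by CellTiter-Glo luminescence.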
An asterisk follows results filed as active; u = inconclusive; x = no result shown; [ ] = dose if it differs, or a comment. Calls come from the whole dose curve; as a rule, active = well fitted curve in the direction sought with a large enough effect; inconclusive = small, poorly fitted or top-dose-only effect, or another doubt; inactive = no such curve, though single readings can be large; an effect the other way counts as inactive or inconclusive. % is set by controls: 0 for no effect and ±100 for the full control effect; potency is the fitted concentration of half-maximal effect.

SMILES	TDP1 inh	Gal4-VP16 FLuc	TDP1 cell noCPT	RORg inh	TDP1 cell CPT
CC1=NN(c2ccccc2C(=O)O)C(=O)C1N=Nc1ccccc1 (configuration not stated)	x	-9%	21µM*	26%	13µM*
CC(C)(C)NC(=O)COC(=O)c1ccccc1NC(=O)c1ccco1	5%	1%	-4%	-29%	3%
CSc1ccccc1C(=O)Nc1cc([N+](=O)[O-])ccc1C	-1%	3%	-3%	-13%	-1%
Cc1cc(=O)[nH]c(N/N=C/c2ccc(N(C)C)cc2)n1	6%	-21%	-9%	-3%	-24%
OCCN(CCCn1c(-c2ccncc2)nc2ccccc21)c1nc(CN2CCCCC2)cs1	x	-4%	-14%	-6%	0%
COc1ccc(CNCCC(c2ccc(OC(C)C)cc2)c2ccccc2OC)cc1OC (configuration not stated)	x	3%	10µM*	-7%	8.2µM*
Cc1ccc(NC(=O)CSc2ccc3c(c2)OCCO3)c(O)c1	3%	22%	u	6%	18µM*
NS(=O)(=O)c1cccc(NC(=O)c2cccs2)c1	x	3%	u	30%	21µM*
CC(C)(C)C(=O)C(Cl)C(=O)Nc1ccccc1 (configuration not stated)	x	u	4.1µM*	-19%	5.2µM*
CCN=C1SC(CC(=O)Nc2ccc(C(F)(F)F)cc2)C(=O)N1CC (configuration not stated)	1%	-13%	-28%	u	-14%
O=C(Cn1c2ccccc2c(=O)c2cc([N+](=O)[O-])ccc21)Nc1ccccc1Cl	4%	-4%	13µM*	-30%	u
O=[N+]([O-])c1c(NCCO)cc(N2CCCCC2)c2nonc12	-3%	-1%	-2%	33%	2%
C=CCNc1ccc(C(=O)O)cc1	3%	3%	-10%	-8%	13%
CCc1nnc(N2C(=N)SCC2=O)s1	-1%	13µM*	u	1.4µM*	8%
Cc1ccc(NC(=O)c2ccc(CSc3nnc(-c4ccncc4)n3C)cc2)c(C)c1	0%	-5%	-11%	25%	-7%
CC/C(CC(=O)C(F)(F)F)=N\NC(=O)/C(C#N)=C/N(C)C	-5%	u	8%	7.1µM*	2%
Clc1ncnc2scc(-c3ccc(Br)cc3)c12	5%	u	u	11µM*	u
N#Cc1ccc(COC(=O)C2CC(=O)N(CCc3ccccc3)C2)cc1 (configuration not stated)	-10%	x	-13%	x	-1%
O=C(CN1CCCC1)Nc1nc(-c2ccc(Cl)cc2)cs1	x	x	16µM*	x	26µM*
CCCCc1ccc(/C=C(\C#N)C(N)=S)s1	5%	u	u	7.1µM*	u
Cc1c(C)n(CCO)c2ncnc(Nc3ccc(F)cc3)c12	x	u	5%	39%	7%
Cc1c(C(=O)NCc2ccccc2Cl)sc2ncnc(N(C)C3CCCCC3)c12	3%	x	18µM*	x	u
COc1cc(/C=C/c2ccc3cccc([N+](=O)[O-])c3n2)ccc1OCC#N	5%	1%	3.7µM*	-1%	5.8µM*
CCC(=Nc1ccccc1)C1=C(O)CC(C)(C)CC1=O	-5%	1%[10 µM]	x	-29%	x
COc1ccc(OC)c(S(=O)(=O)N(C)CC(=O)N2CCN(c3cccc(Cl)c3)CC2)c1	0%	-8%	18µM*	5%	u
SMILES	TDP1 inh	Gal4-VP16 FLuc	TDP1 cell noCPT	RORg inh	TDP1 cell CPT
O=C(CCc1ccccc1)Nc1nccs1	x	-15%	6%	3%	-10%
Cc1c(Cl)cccc1NC(=S)NC1CCCC1	x	5.6µM*	-17%	4.5µM*	-1%
COc1ccc2oc3cc(C)[n+]([O-])c(-c4ccc(Br)cc4)c3c2c1	-1%	-23%	0.0082µM*	21%	u
O=C(NNc1ccccc1[N+](=O)[O-])Nc1ccccc1	7%	2%	u	5%	15µM*
COc1ccc(N=C2SC(CC(=O)Nc3ccccc3)C(=O)N2Cc2ccccn2)cc1 (configuration not stated)	12%	-5%	23µM*	8%	29µM*
COc1ccc(-n2cc(CNCC3CC(=O)N(C4CC4)C3)c(-c3ccccc3Cl)n2)cc1 (configuration not stated)	0%	u	23µM*	u	16µM*
CCC(=O)N1CCc2cc(Br)cc(S(=O)(=O)N3CCN(c4ccc(C(C)=O)cc4)CC3)c21	6%	x	-10%	x	-9%
CCN(CC)C(=O)CCc1nc2sc3c(c2c(=O)[nH]1)CCCC3	-6%	6%	u	-17%	u
NC(=Nc1ccc(N)cc1)C(N)=Nc1ccc(N)cc1	13%	-4%	-12%	18%	5%
CS/C(N)=N/N=C/c1cc(C)ccc1O	5%	5µM*	u	0.32µM*	-3%
CC(C)c1nc2n(n1)C1(CCCCC1)[C@@H]1CCCC[C@@H]1N2	5%	x	23µM*	x	u
CSc1nnc(C2CCN(CC(=O)Nc3ccccc3N3CCOCC3)CC2)n1C	x	-8%	-22%	17%	-2%
COC(=O)c1ccc2nc(NC(=O)C(C)(C)C)sc2c1	3%	7.1µM*	u	2µM*	u
COc1ccc(-c2c(-c3cc(OC)cc(OC)c3)n(C)c3ccc(-c4cnc(N)nc4)cc23)cc1	3%	x	u	x	-26%
O=C(CN1C(=O)C(=O)N(CCC2=CCCCC2)C1=O)c1c[nH]c2ccccc12	4%	x	u	x	-13%
COc1ccc(N2CCN(C(c3cccc(OC)c3OC)c3nnnn3C3CCCC3)CC2)cc1 (configuration not stated)	5%	1%[0.365 µM]	u	17%	u
CCCn1c2ccccc2c2cnn(CC(=O)NCCN(C)C)c(=O)c21	x	2%	0%	27%	-25%
CC1CCN(Cc2c(O)ccc3c(=O)c(Oc4ccccc4Cl)c(C(F)(F)F)oc23)CC1	-5%	x	21µM*	x	u
CSc1ccccc1N=CC1=C(O)CC(C)(C)CC1=O	0%	10%	-12%	0%	-14%
O=C(COC(=O)c1ccccc1O)NCCc1c[nH]c2ccccc12	2%	x	u	x	-27%
Cc1cc(C)nc(-n2nc(C)cc2NC(=O)CN2CCCC(C)C2)n1 (configuration not stated)	2%	5.6µM*	u	0.71µM*	u
COc1ccccc1N1CCN(C(=O)c2cccc(S(=O)(=O)N3CCCCCC3)c2)CC1	1%	x	18µM*	x	u
CCCCCCCCS(=O)c1sc2nc3c(cc2c1N)CCCC3 (configuration not stated)	x	x	u	x	13µM*
O=C(OCC(=O)N1CCN(c2ccccc2)CC1)c1ccccc1OC(F)F	x	x	3%	x	-2%
CCCCn1c(SCC(=O)Nc2cccc(OC)c2)nc2ccc(N3CCOCC3)cc2c1=O	7%	13µM*	u	5µM*	u
